# Source: PubChem BioAssay
# ST2 inh: inhibitors of human ST2 (IL1RL1) binding to IL-33, primary screen, biochemical, AlphaLISA | inhibition, % for hits at 17 µM | AlphaLISA ST2-Fc/biotin-IL-33 interaction, 1 h | 78,000 tested, 2.3% active | AID 1259354, 2018 | Interleukin-1 receptor-like 1 (Homo sapiens), Q01638; in the data active = inhibition above about 30%
# Target sequence (Q01638 whole entry, looked up): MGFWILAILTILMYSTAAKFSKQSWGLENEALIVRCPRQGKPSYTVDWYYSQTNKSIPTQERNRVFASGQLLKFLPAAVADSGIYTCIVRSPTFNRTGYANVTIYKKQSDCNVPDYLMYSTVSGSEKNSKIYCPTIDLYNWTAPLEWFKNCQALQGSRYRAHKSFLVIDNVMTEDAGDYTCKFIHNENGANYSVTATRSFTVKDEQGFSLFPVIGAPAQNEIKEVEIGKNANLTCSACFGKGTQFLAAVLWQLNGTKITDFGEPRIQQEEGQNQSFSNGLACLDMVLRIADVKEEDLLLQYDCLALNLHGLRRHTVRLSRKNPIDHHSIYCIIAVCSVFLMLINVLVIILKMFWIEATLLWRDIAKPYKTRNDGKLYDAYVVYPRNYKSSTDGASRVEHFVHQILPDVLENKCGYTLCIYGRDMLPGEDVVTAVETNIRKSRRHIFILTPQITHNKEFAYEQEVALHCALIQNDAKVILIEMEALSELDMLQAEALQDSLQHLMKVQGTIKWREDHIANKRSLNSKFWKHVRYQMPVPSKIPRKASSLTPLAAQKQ
# * marks the source's active call; other numbers are inactive results; i = inactive; ! = a repeat was not active. Only a selection was taken, and hits are over-represented in it overall.
SMILES,ST2 inh
COc1ccc(N(CC(=O)Nc2ccc(F)cc2)S(=O)(=O)c2ccccc2)c(OC)c1,i
O=C(O)c1ccc2c(c1)C(=O)/C(=C\c1ccc([N+](=O)[O-])o1)C2=O,91.0%*
O=[N+]([O-])c1cccc(C=Nc2ccc(-c3nc4ncccc4o3)cc2)c1O,i
CCc1cccc(CC)c1NS(=O)(=O)c1ccc(Cl)cc1,i
Cc1ccc(S(=O)(=O)N2CCN(c3cc(-c4ccc(F)cc4)ncn3)CC2)c(C)c1,i
CC(=O)NC1=NN(C(C)=O)C(c2ccc(OCc3ccccc3)cc2)S1 (stereo unspecified),i
O=C(Nc1ccc(F)c(F)c1)c1cnccn1,i
CCC(C)NC(=O)C1(O)c2ccccc2NC(=O)N1c1ccc(Cl)c(Cl)c1 (stereo unspecified),i
Cc1csc(=Nc2ccccc2)n1CC(=O)c1ccccc1,36.0%*
Cc1cc(C)n(-c2cccc3cccnc23)n1,i
Cc1cc(C)c2c(=O)cc(C3C(=O)c4ccccc4C3=O)[nH]c2c1,i
CCSc1nc2c(c(=O)[nH]1)C(c1cccc(Br)c1)C(C(=O)OC(C)C)=C(C)N2 (stereo unspecified),i
CCO/C=C1\c2cc([N+](=O)[O-])ccc2-c2c1cc([N+](=O)[O-])cc2[N+](=O)[O-],54.0%*
CC(C)CN(CC(C)C)C(=O)CN(C)S(=O)(=O)c1ccc2c(c1)CCC(=O)N2,i
O=c1/c(=C/c2cccnc2)sc2n1CN(c1cccc(C(F)(F)F)c1)CN=2,i
O=C(Nc1ccc(-c2csc(-c3ccccc3)n2)cc1)c1cc2ccccc2oc1=O,i
Cc1oc2c(C)c(OC(=O)N3CCOCC3)ccc2c(=O)c1-c1nc2ccccc2s1,i
Cc1ccc(CN2C[C@H](O)C[C@H]2c2nc(-c3cccc([N+](=O)[O-])c3)no2)cc1,i
Cc1cc(NCCN2CCOCC2)n2c(nc3ccccc32)c1C#N,i
CCOc1cc(-c2ccc(O)cc2)cc(=O)c2c(C)oc(C)c12,i
C(=C\c1ccccn1)/c1cccc(-n2cnnc2)c1,i
O=C(Cc1ccccn1)N1CCC(C(O)c2cccs2)CC1 (stereo unspecified),i
CCN(CC)c1ccc(CNc2ccc3c(c2)ncn3C)cc1,50.0%*!
COc1ccccc1N1CCN(Cc2ccc(C(=O)O)cc2)CC1,i
Cc1cccc(C)c1Oc1ncccc1CNC(=O)C1COC(=O)N1 (stereo unspecified),i
SMILES,ST2 inh
Cc1ccc(NC(=O)CN2CCN(Cc3ccccc3F)S2(=O)=O)c(Cl)c1,i
O=C1NC(Cc2ccc(F)cc2)(C2CCNCC2)C(=O)N1Cc1cncs1 (stereo unspecified),i
CCCCc1cn(CC2CCN(C(=O)c3ccc4cc[nH]c4c3)CC2)nn1,i
CC(C)(C)c1cc(CN(Cc2cccnc2)Cc2ccc3c(c2)OCO3)[nH]n1,i
O=C(CCc1ccco1)NC1CCCN(CCc2ccccc2)C1 (stereo unspecified),31.0%*
CCOc1ccc(N=CNc2ccc(OCC)cc2)cc1,i
CCOc1ccc(NC(=O)Cc2ccccc2)cc1,i
CCc1nnc(NC(=O)CSc2ncn[nH]2)s1,i
COc1cccc(/C=c2\sc3nnc(-c4ccc(C)cc4)n3c2=O)c1,i
CCOc1cc(/C=C2/C=C(c3ccc(C)cc3)OC2=O)ccc1O,31.0%*
C=CCN1C(=O)S/C(=C/c2ccc(N3CCCC3)o2)C1=O,44.0%*
COc1ccc(S(=O)(=O)Nc2ccc(OC)cc2[N+](=O)[O-])cc1,i
O=C(Cc1ccc(F)cc1F)NCc1cnn2ccccc12,i
Cc1ccccc1C(=O)Nc1cc2cccc([N+](=O)[O-])c2oc1=O,i
COc1ccc2c(c1)C(C)=CC(C)(C)N2,42.0%*
Cn1ccnc1SCCNS(=O)(=O)NCc1ccccc1,31.0%*
C#CCOc1nc2c(c(=O)n(C)c(=O)n2C)n1Cc1ccccc1Cl,i
O=C(Nc1cccc(-c2nc3ncccc3o2)c1)c1ccc(OCc2ccccc2)cc1,33.0%*
Cc1ccc(C2Nc3ccccc3NC3=C2C(=O)CCC3)cc1 (stereo unspecified),i
Cc1ccc(C(=O)Nc2nc(-c3ccccc3)cs2)c(Cl)c1,i
COc1ccc(C(=O)Nc2ccccc2Br)cc1OC,i
Cc1cccc(N=Cc2cc3c(cc2[N+](=O)[O-])OCO3)c1,33.0%*
O=C(CSc1nnc(-c2ccco2)n1-c1ccccc1)NCC1CCCO1 (stereo unspecified),i
CCOC(=O)Cc1csc(NC(=O)c2cc3c(=O)n4cccc(C)c4nc3n2C)n1,i
O=S(=O)(c1ccccc1)N1N=C(c2ccccc2)CC1c1ccc(Cl)cc1 (stereo unspecified),i
SMILES,ST2 inh
Cn1c(=O)c2c(nc(SCC(=O)N3CCOCC3)n2Cc2ccccc2Cl)n(C)c1=O,i
COc1cc(C2CC(c3ccccc3O)=NN2)ccc1O (stereo unspecified),32.0%*
CCOc1ccc(N=C/C(=C/Nc2ccc(OCC)cc2)c2ccccc2)cc1,36.0%*
CC1=C(C#N)c2nc(N)c(C#N)c(C)c2/C1=C\c1cccc([N+](=O)[O-])c1,i
Cc1ccc2nc(-c3ccc(C)o3)c(Nc3ccc4c(c3)OCCO4)n2c1,i
CN(Cc1ccccc1)C(=O)C[C@@H]1CCNC[C@@H]1Cc1cc(CN2CCCCC2)on1,i
O=C(NCC1CCCO1)c1ccc(CSc2ccccc2)cc1 (stereo unspecified),i
CC(=O)c1cccc(NC(=O)O[C@@H]2CO[C@H]3[C@@H]2OC[C@@H]3NC(=S)Nc2ccccc2)c1,i
COc1ccc(/C=C/C(=O)Nc2ccccc2C(=O)O)cc1OC,i
Cc1cc(C)c(NS(=O)(=O)c2nc3nc(C)cc(C)n3n2)c(Cl)n1,i
O=C(Cn1cnc2sc3c(c2c1=O)CCCC3)NCC(=O)NC1CCCCCC1,i
COc1ccc2c(=O)c(Oc3ccccc3)c(C(F)(F)F)oc2c1OC,i
O=c1[nH]nc(CCc2ccccc2O)n1Cc1ccco1,i
CCc1nnc(NC(=O)COc2ccc(C)cc2C)s1,i
NS(=O)(=O)c1ccc(NC(=O)c2ccccc2)cc1,i
c1cnc(-c2cc(NC3CCNCC3)nc3[nH]ccc23)cn1,33.0%*
COc1ccc(OC)c(N(CC(=O)N(C)C)S(=O)(=O)c2ccccc2)c1,i
Cc1ccc(C(=O)Nc2ccccc2NC(=O)c2ccc(C)o2)o1,i
O=C(Nc1c(Cl)cccc1Cl)C1CCCC1,i
NC(=O)c1ccc(NC(=O)C2CCN(C(=O)Cc3ccccc3)CC2)cc1,i
CC(=O)c1ccc2c(c1)c1ccccc1n2C,i
O=C(c1n[nH]c2c1CCC2)N1CCc2c(c(C(=O)N3CCOCC3)nn2CCCc2ccccc2)C1,i
CC(C)(C)c1ccccc1OCC(O)CN1CCN(c2ccccc2)CC1 (stereo unspecified),i
CCOc1ccc(NCC(=O)c2ccc(Br)cc2)cc1,i
C=CCSC1=C(C#N)C(c2ccc(C)cc2)CC(=O)N1 (stereo unspecified),i
SMILES,ST2 inh
CCC(=O)Oc1ccc2c(C)cc(=O)oc2c1,i
Cc1ccc(NC(=O)CCC2CCCC2)nc1,i
Cc1cc(C)c(NC(=O)COc2ccccc2[N+](=O)[O-])c(C)c1,i
Cc1ccc(NS(=O)(=O)c2ccc3[nH]c(=O)c(=O)[nH]c3c2)c(Cl)c1,37.0%*
CCOC(=O)c1[nH]c(C)c(C(=O)OCc2ccccc2)c1C,i
COc1ccc(C(O)=C2C(=O)C(=O)N(CCCO)C2c2ccc(OC)cc2)cc1 (stereo unspecified),i
